# From the antibiotic and cytotoxicity screens of Wong et al. (2023)
# Screen size: about 39,000 compounds; about 1,500 (3.8%) were called active. Shown is part of a subset that was picked to be rich in actives.
# System: HSkMC (human skeletal muscle cells)
# Experiment: cytotoxicity call (relative viability < 0.9)
# Settings: 10 µM
row,SMILES,cytotoxicity call
1,C=C(NC(=O)C(=C)NC(=O)c1csc(C2=N[C@@H]3c4csc(n4)[C@@H]4NC(=O)c5csc(n5)[C@H](C(C)(O)[C@@H](C)O)NC(=O)[C@H]5CSC(=N5)/C(=C/C)NC(=O)[C@H]([C@@H](C)O)NC(=O)c5csc(n5)[C@]3(CC2)NC(=O)[C@@H](C)NC(=O)C(=C)NC(=O)[C@@H](C)NC(=O)[C@@H]([C@H](C)CC)N[C@H]2C=Cc3c([C@@H](C)O)cc(nc3[C@@H]2O)C(=O)O[C@H]4C)n1)C(N)=O (stereo not given in full),inactive
2,C/C=C/C(=O)N1CCC=CC1=O,inactive
3,C[C@H](CO)N1C[C@H](C)[C@H](CN(C)Cc2ccncc2)OCCCC[C@H](C)Oc2ccc(NC(=O)c3ccccc3)cc2C1=O,inactive
4,O=C(O)c1cc2sccc2s1,inactive
5,CCC[C@@H](O)C#Cc1cnc2c(c1)C(=O)N([C@H](C)CO)C[C@H](C)[C@H](CN(C)C(=O)Nc1ccc(F)cc1)O2,inactive
6,C[C@H]1CN([C@@H](C)CO)C(=O)Cc2cc(NC(=O)Nc3ccc(C(F)(F)F)cc3)ccc2O[C@@H]1CN(C)Cc1ccc(C(=O)O)cc1,inactive
7,COc1ccc(NC(=O)N(C)C[C@H]2Oc3ccc(NS(=O)(=O)c4c(C)noc4C)cc3C(=O)N([C@H](C)CO)C[C@H]2C)cc1,inactive
8,C[C@H](CO)N1C[C@H](C)[C@H](CN(C)C(=O)Nc2ccc3c(c2)OCO3)OCCCC[C@H](C)Oc2ccc(NS(=O)(=O)c3ccccc3)cc2C1=O,inactive
9,C[C@H]1CN([C@@H](C)CO)C(=O)c2cc(NC(=O)Nc3ccc(C(F)(F)F)cc3)ccc2O[C@@H]1CN(C)S(=O)(=O)c1ccc(Cl)cc1,inactive
10,CN(C)CCc1cc(Br)c(OCCCNC(=O)/C=C/c2cc(Br)c(OCCN3CCCC3)c(Br)c2)c(Br)c1,active
11,COc1ccc(NC(=O)Nc2cccc3c2O[C@@H](CN(C)S(C)(=O)=O)[C@@H](C)CN([C@H](C)CO)C3=O)cc1,inactive
12,O=C(CCCCC(=O)N/N=C/[C@H](O)[C@@H](O)[C@H](O[C@@H]1O[C@H](CO)[C@H](O)[C@H](O)[C@H]1O)[C@H](O)CO)NO,inactive
13,Nc1ccc(CCNc2ncnc3c2ncn3[C@@H]2O[C@H](CO)[C@@H](O)[C@H]2O)cc1,inactive
14,C[C@@H]1CN([C@@H](C)CO)C(=O)c2cccc(NS(=O)(=O)c3ccc(F)cc3)c2O[C@@H]1CN(C)C(=O)Nc1ccc(C(F)(F)F)cc1,inactive
15,C[C@@H]1CCCCO[C@@H](CN(C)C(=O)Nc2cccc3ccccc23)[C@@H](C)CN([C@H](C)CO)C(=O)c2cc(NS(=O)(=O)c3cn(C)cn3)ccc2O1,inactive
16,COc1ccc(S(=O)(=O)Nc2ccc3c(c2)C(=O)N([C@H](C)CO)C[C@@H](C)[C@H](CN(C)S(C)(=O)=O)O3)cc1,inactive
17,CC(C)NC(=O)Nc1ccc2c(c1)C(=O)N([C@@H](C)CO)C[C@H](C)[C@@H](CN(C)Cc1ccc3c(c1)OCO3)O2,inactive
18,C[C@@H](O)[C@@H](O)[C@@H](O)C/C=N/NC(=O)c1ccc(C(=O)NO)cc1,inactive
19,C[C@H]1CN([C@@H](C)CO)C(=O)c2cccc(NC(=O)Nc3ccc(C(F)(F)F)cc3)c2O[C@H]1CN(C)Cc1ccc(C(F)(F)F)cc1,inactive
20,C=CC[C@@H](CC(=O)N(CCO)Cc1ccccc1)C(=O)N[C@@H](COC(=O)[C@@H](CC=C)CC(=O)OC(C)(C)C)Cc1c[nH]c2ccccc12,inactive
21,CCCCCCCCCCCCCCCC(=O)OCC(NC(=O)C(Cl)Cl)C(O)c1ccc([N+](=O)[O-])cc1 (stereo not given),inactive
22,C[C@@H]1CN([C@H](C)CO)C(=O)Cc2cc(NS(=O)(=O)c3cn(C)cn3)ccc2O[C@H]1CN(C)CC1CC1,inactive

row,SMILES,cytotoxicity call
1,COc1ccccc1C#Cc1ccc2c(c1)O[C@H](CN(C)Cc1cncnc1)[C@H](C)CN([C@H](C)CO)S2(=O)=O,inactive
2,C[C@H](CO)N1C[C@H](C)[C@H](CN(C)Cc2ccc(Oc3ccccc3)cc2)Oc2cc(-c3ccncc3)ccc2S1(=O)=O,inactive
3,C[C@@H]1CCCCO[C@@H](CN(C)S(=O)(=O)c2cccs2)[C@@H](C)CN([C@@H](C)CO)C(=O)c2cc(NC(=O)Nc3cccc4ccccc34)ccc2O1,inactive
4,Cc1ccc(S(=O)(=O)N2C[C@@H](O)COC[C@H]3O[C@@H](CC(=O)N[C@@H]4CCN(Cc5ccccc5)C4)CC[C@@H]32)cc1,inactive
5,C[C@@H]1CN([C@@H](C)CO)C(=O)CCCn2nncc2CO[C@H]1CN(C)C(=O)c1cc(-c2ccccc2)on1,inactive
6,COc1ccc(NC(=O)Nc2ccc3c(c2)CC(=O)N([C@H](C)CO)C[C@H](C)[C@@H](CN(C)Cc2ccc(-c4ccccc4)cc2)O3)cc1,active
7,C[C@@H]1CCCCO[C@H](CN(C)Cc2ccc(C(F)(F)F)cc2)[C@H](C)CN([C@@H](C)CO)C(=O)c2cc(NS(=O)(=O)c3ccc(F)cc3)ccc2O1,active
8,CC(=O)N[C@H](Cc1ccc2ccccc2c1)C(=O)N[C@H](Cc1ccc(Cl)cc1)C(=O)N[C@H](Cc1cccnc1)C(=O)N[C@@H](CO)C(=O)N(C)[C@@H](Cc1ccc(O)cc1)C(=O)N[C@H](CC(N)=O)C(=O)N[C@@H](CC(C)C)C(=O)N[C@@H](CCCCNC(C)C)C(=O)N1CCC[C@H]1C(=O)N[C@H](C)C(N)=O,inactive
9,CC(C)NC(=O)Nc1ccc2c(c1)CC(=O)N([C@H](C)CO)C[C@H](C)[C@@H](CN(C)S(=O)(=O)c1ccc(Cl)cc1)O2,inactive
10,Cc1ccc(-c2ccc3c(c2)O[C@H](CN(C)C(=O)Nc2ccc(C(F)(F)F)cc2)[C@H](C)CN([C@H](C)CO)S3(=O)=O)cc1,inactive
11,C[C@H]1CN([C@@H](C)CO)S(=O)(=O)c2ccc(C#Cc3ccncc3)cc2O[C@@H]1CN(C)S(=O)(=O)c1ccc(F)cc1,active
12,C[C@H](CO)N1C[C@H](C)[C@@H](CN(C)C(=O)NC2CCCCC2)Oc2ccc(NC(=O)Nc3cccc4ccccc34)cc2C1=O,inactive
13,C[C@@H]1CN([C@H](C)CO)C(=O)Cc2cc(NC(=O)Nc3ccccc3)ccc2O[C@H]1CN(C)Cc1ccc(-c2ccccc2)cc1,inactive
14,COc1ccc(CN(C)C[C@@H]2OCCCC[C@@H](C)Oc3ccc(NC(=O)c4ccccc4)cc3C(=O)N([C@H](C)CO)C[C@@H]2C)cc1,inactive
15,COc1ccc(NC(=O)Nc2cccc3c2O[C@@H](CN(C)C(=O)Nc2cccc4ccccc24)[C@@H](C)CN([C@@H](C)CO)C3=O)cc1,inactive
16,CC(=O)CNC(=O)Cc1ccccc1,inactive
17,C[C@@H]1CCCCO[C@H](CN(C)Cc2ccc(Cl)c(Cl)c2)[C@@H](C)CN([C@H](C)CO)C(=O)c2cc(NC(=O)C3CCCCC3)ccc2O1,inactive
18,COc1ccc2c3c([nH]c2c1)[C@@H](CO)N(CC1CCCCC1)C[C@]13CCN(CC1)C(=O)NC1CCCC1,inactive
19,CCOC(=O)/C=C/C(=O)N1CCC=CC1=O,active
20,C[C@H](CO)N1C[C@H](C)[C@@H](CN(C)Cc2ccc(C(F)(F)F)cc2)Oc2ccc(NS(=O)(=O)c3ccc(Cl)cc3)cc2C1=O,active
21,C=CCC[C@@H](Cc1ccc(F)cc1)C(=O)O[C@H](CNC(=O)[C@@H](CC=C)CC(=O)N[C@@H](CO)Cc1ccccc1)c1ccccc1,inactive
